aSyn 5UTR act: Activators via SNCA 5'UTR binding, MLPCN. alpha-synuclein 5'UTR reporter, activators screen. AID 1814, 2009. 7.1% of 300,000 active. activity score, % (tested at 7.5 µM), hits read low; in the data active = activity score below about -60%
* hit, by the source's call. The list is a sample of the results.

SMILES | aSyn 5UTR act
CCc1nnc(NC(=O)C2Cc3ccccc3CN2S(=O)(=O)c2c(C)c(C)cc(C)c2C)s1 (stereo unspecified) | -104*
COC(=O)c1sccc1NC(=O)/C=C/c1ccc(Cl)cc1Cl | -206*
S=C(NCc1ccco1)Nc1cc(-c2ccccc2)[nH]n1 | -68*
Cc1ccc(N2NC(C)(c3cccs3)NC2=S)cc1 (stereo unspecified) | -151*
Cc1ccc(NC(=O)CNCc2cccs2)cc1Br | -85*
O=c1nc(/C=C/c2ccc(O)c(O)c2)oc2ccccc12 | -159*
CCCNC1=C(N(C(C)=O)c2cccc(F)c2)C(=O)c2ccccc2C1=O | 92
CN(CC(=O)Nc1ccc(Cl)c(S(=O)(=O)N(C)C)c1)Cc1ccccc1 | -109*
Cc1ccc(NC(=O)CCCc2ccccc2)nc1 | -100*
COc1ccccc1Nc1nc2ccc(C)cc2cc1C#N | -87*
Cc1csc2ncnc(N3CCN(C(=S)Nc4ccc(C(F)(F)F)cc4)CC3)c12 | 56
Cc1cc(C)cc(NC(=S)Nc2ccccn2)c1 | -105*
CCc1noc(C)c1C(=O)Nc1nc2ccc(F)cc2s1 | -139*
CC(=O)c1ccc(NCC2COc3ccccc3O2)c([N+](=O)[O-])c1 (stereo unspecified) | -179*
c1ccc(Nc2nc3ccccc3o2)cc1 | -189*
Cc1ccc(NNC(=S)Nc2ccc(C(C)C)cc2)c(C)c1 | -145*
C=CCn1cccc(/C=C/C(=O)c2ccc(C(C)(C)C)cc2)c1=S | -74*
Nc1ccc(-c2nc3ccc([N+](=O)[O-])cc3[nH]2)cc1 | -84*
C=CC(=O)Oc1ccc(N2Cc3ccccc3C2=O)cc1 | -114*
O=C(COc1cc(Cl)c(Cl)cc1Cl)Nc1cccc(O)c1 | -90*
Fc1ccc(OCc2nc(-c3cccs3)no2)cc1 | -123*
CCn1ccc(C(=O)Nc2ccccc2SC)n1 | -175*
O=[N+]([O-])c1cc(/C=N/n2cnnc2)ccc1N1CCCC1 | 65
CC(C)Oc1ccccc1C1Nc2ccccc2C(=O)N1c1ccc2c(c1)OCCO2 (stereo unspecified) | 68
O=[N+]([O-])c1cc(CN2CCN(c3ccccc3)CC2)c(O)c2ncccc12 | 82
SMILES | aSyn 5UTR act
Cc1ccc(N(CC(=O)NCCSc2ccccn2)S(C)(=O)=O)cc1 | -98*
COc1ccc(/C=C/C2=NN(C)C(=O)CC2)cc1 | -120*
Cc1c(NC(=S)NC(=O)Cc2ccccc2)cccc1C(=O)O | -79*
O=C(O)c1ccc(/C=C/c2ccc3cccc(O)c3n2)cc1 | -188*
COc1ccc(/C=N/NC(=O)c2ccn[nH]2)cc1CSc1ccccn1 | -67*
C#Cc1ccc2c(c1)COc1c3ccccc3nn1-2 | -89*
O=C(/C=C/Nc1cccc(C(F)(F)F)c1)c1ccco1 | -174*
COc1cc(-c2ccc(=O)[nH]n2)ccc1OC(F)F | 87
Cc1ccc(-c2csc(N=C(N)N)n2)cc1 | -116*
O=C(Nc1cccc(N2CCCC2)c1)c1cccs1 | -66*
O=C1/C(=C\Nc2ccc(OC(F)(F)F)cc2)CCN1c1ncccn1 | -201*
Cc1cccc(NC(=O)c2ccc3ccccc3n2)c1C | -68*
O=C(COc1ccccc1)Nc1cc(Cl)ccc1Cl | -91*
CCOC(=O)CNC(=O)c1cc(-c2ccc3c(c2)OCCO3)oc1C | -99*
O=c1c2ccccc2nnn1CSc1nc2ccccc2[nH]1 | -173*
N/C(=N\OC(=O)Cc1cccs1)c1ccc(Br)cc1 | -106*
O=C(/C=C/c1ccccc1)NCCOc1ccccc1 | -64*
COc1ccccc1C1N=C(c2ccccc2C)NO1 (stereo unspecified) | -120*
CCOc1ccc(N(CC(=O)NCc2ccccc2OC)S(C)(=O)=O)cc1 | -90*
O=C(Nc1nccs1)c1ccc(N2C(=O)[C@@H]3[C@H](C2=O)[C@H]2C=C[C@@H]3C2)cc1 | -147*
Cc1nn(-c2nnc(NCc3ccccc3)nn2)c(C)c1Br | -85*
COc1cc(OC)c2c(=O)cc(-c3ccccc3)oc2c1 | -102*
O=C(c1cc(COc2ccc(F)c(F)c2)on1)N1CCSCC1 | -94*
N/C(=N\N=C\c1cccc([N+](=O)[O-])c1)c1nonc1N | -150*
Cc1ccccc1NC(=O)C(=O)Nc1ccccc1C | -143*
O=C(/C=C/c1cccc(F)c1)N1CCc2ccccc21 | -111*
O=C(CCCN1C(=O)/C(=C/c2ccc3c(c2)OCO3)SC1=S)Nc1ccc(C(=O)O)cc1 | 102
Cc1ccc2nc(NC(=O)CSc3nncc(=O)n3N)sc2c1 | -98*
Oc1c(N=NC(=S)Nc2ccccc2F)c2ccccc2n1Cc1ccccc1 | 72

From PubChem
